The record followed here is PubChem BioAssay (NCI).

Test systems include NCI-H23 lung; NCI-H226 lung; NCI-H322M lung; HOP-62 NSCLC; NCI-H460 lung; HOP-92 NSCLC; NCI-H522 lung; A549/ATCC NSCLC; 786-0 renal; COLO 205 colon; DU-145 prostate; K-562 leukemia; MALME-3M melanoma; MDA-MB-231 breast; RXF 393 renal; SF-268 CNS; SF-295 CNS; SF-539 CNS; UACC-257 melanoma; M14 melanoma.
Common to all, as to assay: NCI-60 one-dose screen, 48 h (100 = growth as untreated, 0 = no growth, -100 = all killed)
Common to all, as to conditions: 10 µM unless noted

The panel holds about 83,000 compounds, 20% with a hit somewhere; the sample as a whole holds those more often.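 Testing used 96-well plates and a 48-hour single-concentration exposure. Example: -40 means 40% of the starting cells died.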 A number with no mark means an inactive call. The source made the active and inactive calls. Rule for the calls: active = growth percent below 10; inactive = the rest.

For `CCCCCCOc1ccc(/C=N/Nc2cc(C)nc3ccc(Br)cc23)cc1`, the growth was 14% in the assay on NCI-H23 lung; 71.1% with NCI-H226 lung; -73.7% (active) with NCI-H322M lung; -65.4% (active) with HOP-62 NSCLC; -72% (active) in the assay with NCI-H460 lung; 34.5% with HOP-92 NSCLC. For the same compound, the growth is -61.4% (active) in the assay on NCI-H522 lung; -59.5% (active) in the assay on A549/ATCC NSCLC; -87.7% (active) with 786-0 renal; -51.8% (active) with COLO 205 colon; -82.9% (active) in the assay with DU-145 prostate; -64.5% (active) with K-562 leukemia. Besides, the growth in the assay on MALME-3M melanoma was -82.3% (active); in the assay on MDA-MB-231 breast, -88.9% (active); with RXF 393 renal, -97.3% (active); with SF-268 CNS it was -1.78% (active); with SF-295 CNS, -83.3% (active); in the assay on SF-539 CNS, -84.8% (active). For the same compound, the growth with UACC-257 melanoma was 117%; in the assay on M14 melanoma it was -44.4% (active).
`Cc1ccccc1CNc1ccc(N2CCOCC2)cc1`: the growth was 99.1% in the assay on NCI-H23 lung; 107% in the assay on NCI-H226 lung; 98.3% with NCI-H322M lung; 117% with HOP-62 NSCLC; 112% with NCI-H460 lung; 115% in the assay on HOP-92 NSCLC. The growth is 101% in the assay with NCI-H522 lung; 103% in the assay with A549/ATCC NSCLC; 107% in the assay with 786-0 renal; 108% in the assay on COLO 205 colon; 102% in the assay on DU-145 prostate; 101% with K-562 leukemia. The growth was 102% in the assay with MALME-3M melanoma; 101% in the assay on MDA-MB-231 breast; 114% in the assay with RXF 393 renal; 93.4% in the assay on SF-268 CNS; 99.2% in the assay on SF-295 CNS; 111% with SF-539 CNS. Further, the figures for the growth in the assay with UACC-257 melanoma and in the assay on M14 melanoma were 103% and 100%, respectively.
Turning to `CCOc1ccc(/C=N/Nc2cc(C)nc3ccc(Cl)cc23)cc1`, the growth was 78.9% in the assay on NCI-H23 lung; 79.5% with NCI-H226 lung; 66.9% in the assay on NCI-H322M lung; 94.4% with HOP-62 NSCLC; 3.37% (active) in the assay on NCI-H460 lung; 50.5% in the assay with HOP-92 NSCLC. Further, the growth is 58.4% with NCI-H522 lung; 59.9% in the assay with A549/ATCC NSCLC; 33.2% in the assay with 786-0 renal; 21% in the assay on COLO 205 colon; 44.4% with DU-145 prostate; -38.7% (active) with K-562 leukemia. In addition, the growth is -38.9% (active) in the assay with MALME-3M melanoma; 43% in the assay with MDA-MB-231 breast; 0.829% (active) in the assay with RXF 393 renal; 75.2% in the assay with SF-268 CNS; -64.6% (active) in the assay with SF-295 CNS; 83.6% with SF-539 CNS. In addition, the values for the growth in the assay with UACC-257 melanoma and with M14 melanoma were 69.5% and -39.6% (active), respectively.
Take `COc1cc2c(cc1[N+](=O)[O-])-c1ccc([N+](=O)[O-])cc1/C2=N/NC(N)=S`: the growth with NCI-H23 lung is 71.5%; with NCI-H226 lung it was 62.6%; with NCI-H322M lung, 93.9%; in the assay with HOP-62 NSCLC it was 99.9%; with NCI-H460 lung, 29.6%; in the assay with HOP-92 NSCLC it was 78.3%. The growth in the assay with NCI-H522 lung was 35.5%; in the assay on A549/ATCC NSCLC, 69.2%; in the assay with 786-0 renal, 70.6%; in the assay on COLO 205 colon, 66.7%; with DU-145 prostate, 79%; in the assay on K-562 leukemia, 59.9%. For the same compound, the growth in the assay with MALME-3M melanoma is 93.7%; in the assay with MDA-MB-231 breast, 74.4%; with RXF 393 renal it was 68.2%; with SF-268 CNS, 73.9%; with SF-295 CNS, 43.6%; in the assay with SF-539 CNS it was 73%. Further, the growth with UACC-257 melanoma was 75.5%; in the assay on M14 melanoma, 82.8%.
For the compound `O=C1C(=O)c2c(nc3ncccn23)-c2ccccc21`, the growth was -49.4% (active) in the assay on NCI-H23 lung; -83.2% (active) with NCI-H226 lung; -96.7% (active) with NCI-H322M lung; -90.4% (active) with HOP-62 NSCLC; -49.3% (active) in the assay with NCI-H460 lung; -84.1% (active) with HOP-92 NSCLC. Besides, the growth with NCI-H522 lung was -60.7% (active); in the assay with A549/ATCC NSCLC it was -35.6% (active); in the assay with 786-0 renal, -94.9% (active); in the assay on COLO 205 colon, -70.7% (active); in the assay with DU-145 prostate it was -96.8% (active); with K-562 leukemia, -43.5% (active). In addition, the growth in the assay on MALME-3M melanoma is -96.9% (active); in the assay on MDA-MB-231 breast it was -55.3% (active); with RXF 393 renal, -97.2% (active); in the assay on SF-268 CNS, -70.8% (active); in the assay on SF-295 CNS it was -97.8% (active); in the assay with SF-539 CNS it was -98.3% (active). The growth was -95.4% (active) in the assay with UACC-257 melanoma and -87% (active) in the assay with M14 melanoma.
Take `C=C1C(=O)O[C@H]2[C@H]1CC/C(COC(=O)CCCc1c[nH]c3ccccc13)=C\CC[C@@]1(C)O[C@@H]21`: the growth was 65.9% in the assay with NCI-H23 lung; 76.7% with NCI-H226 lung; 104% in the assay on NCI-H322M lung; 89.8% in the assay with HOP-62 NSCLC; 85.9% in the assay with NCI-H460 lung; 44.6% with HOP-92 NSCLC. In addition, the growth with NCI-H522 lung was 39.9%; with A549/ATCC NSCLC, 72%; with 786-0 renal, 14.2%; in the assay with COLO 205 colon, 64.8%; in the assay with DU-145 prostate it was 49.6%; in the assay on K-562 leukemia, -9.04% (active). Moreover, the growth in the assay on MALME-3M melanoma was 86.4%; in the assay with MDA-MB-231 breast, 35.4%; with RXF 393 renal it was 32.7%; in the assay with SF-268 CNS it was 60.8%; with SF-295 CNS it was 82%; in the assay on SF-539 CNS, 41.7%. Moreover, the growth in the assay on UACC-257 melanoma was 64.1%; in the assay on M14 melanoma, 53.1%.
Regarding `CCCCCN1C=C/C(=C\C(=O)N(C)c2cccc3ccccc23)c2ccccc21`, the growth was 81.4% with NCI-H23 lung; 101% in the assay with NCI-H226 lung; 97.7% in the assay on NCI-H322M lung; 102% in the assay with HOP-62 NSCLC; 105% in the assay with NCI-H460 lung; 92.6% with HOP-92 NSCLC. Moreover, the growth in the assay on NCI-H522 lung was 83.1%; with A549/ATCC NSCLC, 102%; in the assay with 786-0 renal, 96.8%; in the assay on COLO 205 colon it was 109%; with DU-145 prostate, 104%; in the assay with K-562 leukemia, 77.4%. The growth in the assay with MALME-3M melanoma was 94%; in the assay on MDA-MB-231 breast, 106%; with RXF 393 renal it was 107%; with SF-268 CNS, 95.3%; in the assay on SF-295 CNS it was 97.7%; in the assay with SF-539 CNS, 105%. Moreover, the growth in the assay with UACC-257 melanoma was 106%; in the assay on M14 melanoma, 102%.
